Values without a mark were called inactive. Records with an inconclusive call do not appear. A call without a number means that no potency is given here. Calls of active or inactive are those of the source. Calls follow the shape of the dose curve; as a rule, active = well fitted curve in the direction sought with a large enough effect in the repeat runs; inconclusive = weak or mixed curves; inactive = no such curve, though single readings can be large; an effect the other way counts as inactive or inconclusive.
Key:
[1] = qHTS RealTime-Glo MT Cell Viability Assay in HepG2 cells - 24 hour (AID 1224867); also: nearly all actives have a fitted effect of over 50% in size
Outline: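 Viability was tracked continuously by NanoLuc luminescence from prosubstrate reduced by living HepG2 cells, at successive time points over 40 h of compound exposure. Cells with reagent were preincubated 5 h at 37 °C before compound addition.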

[2] = A CellTox Green Cytotoxicity Assay to monitor cytotoxicity in HEK293 cells - 0 hour (AID 1224869); also: nearly all actives have a fitted effect of over 50% in size
Outline: (§1)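 Cells (HEK293, 600/well) and dye reagent are dispensed together. After 5 h at 37 C, 23 nL compound is pinned in. Plates stay at 37 C for 40 h with fluorescence read at 0h, 8h, 16h, 24h, 32h and 40h.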

[3] = qHTS RealTime-Glo MT Cell Viability Assay in HepG2 cells - 40 hour (AID 1224870); also: nearly all actives have a fitted effect of over 50% in size
Outline: (§2)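 Real-time viability: cells seeded at 600 per well together with NanoLuc and cell-permeant prosubstrate, compounds added after 5 h incubation. Luminescence tracked at 0, 8, 16, 24, 32 and 40 h of exposure.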

[4] = A CellTox Green Cytotoxicity Assay to monitor cytotoxicity in HEK293 cells - 40 hour (AID 1224871); also: nearly all actives have a fitted effect of over 45% in size; also: potency is read from the fitted curve at half-maximal effect
Outline: as §1

[5] = qHTS RealTime-Glo MT Cell Viability Assay in HEK293 cells - 16 hour (AID 1224872); also: top concentration of the series differs between compounds; nearly all actives have a fitted effect of over 50% in size
Outline: (§3)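 Viability tracked continuously by luminescence as live cells reduce a prosubstrate for NanoLuc; HEK293 cells preincubated 5 h, compound-treated at 37 C, and read at 0, 8, 16, 24, 32 and 40 h.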

[6] = qHTS RealTime-Glo MT Cell Viability Assay in HEK293 cells - 40 hour (AID 1224874); settings: RealTime-Glo luminescence, active compounds read low; also: nearly all actives have a fitted effect of over 50% in size
Outline: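 Real-time viability in HEK293: signal arises when living cells convert a prosubstrate for NanoLuc in the medium, so luminescence tracks viable cell number. Compound (23 nL, DMSO) added 5 h post-seeding; kinetic reads at 0–40 h, 37 C.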

[7] = A CellTox Green Cytotoxicity Assay to monitor cytotoxicity in HEK293 cells - 24 hour (AID 1224875); also: nearly all actives have a fitted effect of over 45% in size; also: potency is read from the fitted curve at half-maximal effect
Outline: as §1

[8] = A CellTox Green Cytotoxicity Assay to monitor cytotoxicity in HepG2 cells - 16 hour (AID 1224876); also: nearly all actives have a fitted effect of over 45% in size; also: potency is read from the fitted curve at half-maximal effect
Outline: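 Cells and non-lytic dye reagent are dispensed together (600 HepG2 cells/well) and incubated 5 h before DMSO compound transfer. Kinetic fluorescence is then recorded in the same wells during 40 h at 37 C.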

[9] = qHTS RealTime-Glo MT Cell Viability Assay in HepG2 cells - 8 hour (AID 1224873); also: nearly all actives have a fitted effect of over 55% in size
Outline: as §2

[10] = qHTS RealTime-Glo MT Cell Viability Assay in HEK293 cells - 32 hour (AID 1224868)
Outline: as §3

Clc1cc(Cl)c(Cl)c(Cl)c1Cl
outcome [1]: inactive | outcome [2]: inactive | outcome [3]: inactive | Potency [4]: inactive | outcome [5]: inactive | max response [6]: -0.18% | Potency [7]: inactive | Potency [8]: inactive

Cc1cc(N)no1
outcome [1]: inactive | outcome [2]: inactive | outcome [3]: inactive | Potency [4]: inactive | outcome [5]: inactive | outcome [9]: inactive | max response [6]: 13.5% | Potency [7]: inactive | Potency [8]: inactive

O=S(=O)(O)c1cc(I)c(O)c2ncccc12
outcome [1]: inactive | outcome [2]: inactive | outcome [3]: inactive | Potency [4]: inactive | outcome [5]: inactive | outcome [9]: inactive | max response [6]: 5.82% | Potency [7]: inactive | Potency [8]: inactive

COc1ccc2cc(CCC(C)=O)ccc2c1
outcome [1]: inactive | outcome [2]: inactive | outcome [3]: inactive | Potency [4]: inactive | outcome [5]: inactive | outcome [9]: inactive | Potency [7]: inactive | Potency [8]: inactive

NNC(=O)OCc1ccccc1
outcome [1]: inactive | outcome [2]: inactive | outcome [3]: inactive | Potency [4]: inactive | outcome [5]: inactive | outcome [9]: inactive | Potency [7]: inactive | Potency [8]: inactive

CC/C=C\CCOC(=O)c1ccccc1
outcome [1]: inactive | outcome [2]: inactive | outcome [3]: inactive | outcome [9]: inactive | max response [6]: -28.3% | Potency [7]: inactive | Potency [8]: inactive

CC(C)(C)c1ccc(N)cc1
outcome [1]: inactive | outcome [2]: inactive | outcome [3]: inactive | Potency [4]: inactive | outcome [5]: inactive | outcome [9]: inactive | Potency [7]: inactive

O=C1c2ccccc2C(=O)N1CO
outcome [1]: inactive | outcome [2]: inactive | outcome [3]: inactive | Potency [4]: inactive | outcome [5]: inactive | outcome [9]: inactive | max response [6]: -6.25% | Potency [7]: inactive | Potency [8]: inactive

CCCCCCCCCCCBr
outcome [1]: inactive | outcome [2]: inactive | outcome [3]: inactive | Potency [4]: inactive | outcome [5]: inactive | outcome [9]: inactive | max response [6]: -3.54% | Potency [7]: inactive | Potency [8]: inactive

CC(=O)c1c(C)cc(C(C)(C)C)cc1C
outcome [1]: inactive | outcome [2]: inactive | outcome [3]: inactive | Potency [4]: 24.5 µM (active) | Potency [7]: 21.9 µM (active) | Potency [8]: 38.9 µM (active)

NNC(=O)CCCCC(=O)NN
outcome [1]: inactive | outcome [2]: inactive | outcome [3]: inactive | outcome [5]: inactive | outcome [9]: inactive | max response [6]: 3.47% | Potency [7]: inactive | Potency [8]: inactive

C[C@]12C=CC(=O)C=C1[C@@H](F)C[C@@H]1[C@@H]2[C@@H](O)C[C@@]2(C)[C@H]1CC[C@]2(O)C(=O)CO
outcome [1]: inactive | outcome [2]: inactive | outcome [3]: inactive | Potency [4]: inactive | outcome [5]: inactive | outcome [9]: inactive | max response [6]: -0.454% | Potency [7]: inactive | Potency [8]: inactive

COC(=O)c1ccc(NC(C)=O)cc1OC
outcome [1]: inactive | outcome [2]: inactive | outcome [3]: inactive | Potency [4]: inactive | outcome [5]: inactive | outcome [9]: inactive | max response [6]: 3.94% | Potency [7]: inactive | Potency [8]: inactive

NC(=O)CC[C@@H](N)C(=O)O
outcome [10]: inactive | outcome [2]: inactive | outcome [3]: inactive | Potency [4]: inactive | outcome [5]: inactive | outcome [9]: inactive | max response [6]: 8.04% | Potency [7]: inactive | Potency [8]: inactive

Cc1ccccc1C#N
outcome [10]: inactive | outcome [2]: inactive | outcome [3]: inactive | Potency [4]: inactive | outcome [5]: inactive | outcome [9]: inactive | max response [6]: 7.55% | Potency [7]: inactive | Potency [8]: inactive

C/C(=N\O)c1ccc(OCC(=O)N2CCCCC2)cc1
outcome [1]: inactive | outcome [2]: inactive | outcome [3]: inactive | Potency [4]: inactive | outcome [5]: inactive | outcome [9]: inactive | max response [6]: -11.7% | Potency [7]: inactive | Potency [8]: inactive

COC(=O)c1c(C)cc(O)c(C)c1O
outcome [2]: inactive | outcome [3]: inactive | Potency [4]: inactive | outcome [9]: inactive | Potency [7]: inactive | Potency [8]: inactive

CCOC(=O)CN1CCCC1=O
outcome [10]: inactive | outcome [2]: inactive | outcome [3]: inactive | outcome [5]: inactive | outcome [9]: inactive | max response [6]: 0.653% | Potency [7]: inactive | Potency [8]: inactive

CC1(C)CC(N)CC(C)(C)N1
outcome [10]: inactive | outcome [2]: inactive | outcome [3]: inactive | Potency [4]: inactive | outcome [5]: inactive | outcome [9]: inactive | max response [6]: 16.7% | Potency [7]: inactive | Potency [8]: inactive

COc1cc2nc(N3CCN(C(=O)C4CCCO4)CC3)nc(N)c2cc1OC (configuration not stated)
outcome [10]: inactive | outcome [2]: inactive | outcome [3]: inactive | outcome [5]: inactive | outcome [9]: inactive | Potency [7]: inactive | Potency [8]: inactive

Clc1ccc2c(c1)Nc1ccccc1S2
outcome [2]: inactive | outcome [3]: inactive | Potency [4]: inactive | outcome [5]: inactive | outcome [9]: inactive | max response [6]: -17.2% | Potency [7]: inactive

CC(C)(C)C(=O)CCc1ccc(Cl)cc1
outcome [2]: inactive | outcome [3]: inactive | Potency [4]: inactive | outcome [5]: inactive | outcome [9]: inactive | max response [6]: 1.49% | Potency [7]: inactive | Potency [8]: inactive

Nc1cc(S(=O)(=O)O)ccc1O
outcome [10]: inactive | outcome [2]: inactive | outcome [3]: inactive | Potency [4]: inactive | outcome [5]: inactive | outcome [9]: inactive | max response [6]: 14.9% | Potency [7]: inactive | Potency [8]: inactive

CC(C)(C)c1ccc(C(=O)CCCCl)cc1
outcome [10]: inactive | outcome [2]: inactive | outcome [3]: inactive | Potency [4]: inactive | outcome [5]: inactive | outcome [9]: inactive | max response [6]: -1.09% | Potency [7]: inactive | Potency [8]: inactive

COC(=O)c1ccc(C(=O)O)cc1
outcome [10]: inactive | outcome [2]: inactive | outcome [3]: inactive | Potency [4]: inactive | outcome [5]: inactive | outcome [9]: inactive | max response [6]: 1.5% | Potency [7]: inactive | Potency [8]: inactive

C=CC(C)(CCC=C(C)C)OC(=O)C(C)C (configuration not stated)
outcome [10]: inactive | outcome [2]: inactive | outcome [3]: inactive | Potency [4]: inactive | outcome [5]: inactive | outcome [9]: inactive | max response [6]: 0.514% | Potency [7]: inactive | Potency [8]: inactive

CCCCc1ccc(Cl)cc1
outcome [10]: inactive | outcome [2]: inactive | outcome [3]: inactive | Potency [4]: inactive | outcome [5]: inactive | max response [6]: 8.05% | Potency [7]: inactive | Potency [8]: inactive

Reference: PubChem BioAssay (Tox21)
